In PubChem BioAssay (Tox21) one finds Potency and outcome data, which are given here for seven compounds.

Inconclusive results are not listed. Calls of active or inactive are those of the source. Unless noted, the call rests on the fitted dose curve.

Experiment [1] is described as follows: Nuclear factor erythroid 2-related factor 2/antioxidant responsive element (Nrf2/ARE) small molecule agonists: qHTS cell viability counter screen in human keratinocytes (AID 1919968; active means well fitted curve in the direction sought with a large enough effect in the repeat runs; an effect the other way counts as inactive or inconclusive; further: nearly all actives have a fitted effect of over 55% in size; further: potency means the concentration at half of the fitted maximal effect). In a few lines:
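Seed 1,500 KeratinoSens cells per well, then incubate 5 h at 37 C/5% CO2. Add compounds in DMSO and incubate 23 h. Add CellTiter-Fluor, wait 1 h and read fluorescence.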

Experiment [2] in a line: Nuclear factor erythroid 2-related factor 2/antioxidant responsive element (Nrf2/ARE) small molecule agonists: luciferase reporter gene qHTS assay in human keratinocytes (AID 1919969). Further: nearly all actives have a fitted effect of over 35% in size. Further: potency means the concentration at half of the fitted maximal effect.
Experiment [3] concerns the target Gonadotropin-releasing hormone receptor (Homo sapiens) (UniProt P30968). The experiment can be described thus: Human gonadotropin-releasing hormone receptor (GnRHR) small molecule agonists, calcium flux assay in GnRHR-HEK293 cells (AID 1920063). Further: nearly all actives have a fitted effect of over 35% in size. In a few lines:
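Cells: HEK293 stably expressing human GnRHR. Steps: overnight (18 h) culture, 1 h calcium dye loading at 37 C, compound addition, kinetic fluorescence read at 480/540 nm. Each compound tested at 15 concentrations in triplicate.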

In experiment [4] the target is KiSS-1 receptor (Homo sapiens) (UniProt Q969F8). As to the kind of experiment: Human kisspeptin (KISS1R) small molecule agonists, calcium flux assay in KISS1R-HEK293 cells (AID 1920064; active means well fitted curve in the direction sought with a large enough effect in the repeat runs; an effect the other way counts as inactive or inconclusive). In short, it runs like this:
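Cells plated and incubated 18 h; dye added, 1 h at 37 C; compounds in DMSO pinned in; signal read at 480/540 nm every second for 3 min. Each compound tested at 15 concentrations in triplicate.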

Experiment [5] in a line: G protein-coupled receptor (GPCR) small molecule agonists, calcium flux assay: HEK293 wild type cell line counter screen (AID 1920065). In a few lines: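 Counter-screen of the Tox21 10K library for non-specific calcium release: dye-loaded cells received compounds in DMSO and were monitored by kinetic fluorescence (480/540 nm, 3 min). Fifteen concentrations, run in triplicate.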

Experiment [6] in a line: p53 small molecule agonists, cell-based qHTS assay with human liver microsomes (AID 1963577). In short, it runs like this: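 p53RE-bla reporter cells were pre-incubated 5 h at 37 C, then treated with compounds plus human liver microsomes (0.5 mg/mL final) and NADPH (0.5 mg/mL final) for 16 h at 37 C. Beta-lactamase activity was read by LiveBLAzer fluorescence after 2 h at room temperature.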

Experiment [7] in a line: p53 small molecule agonists, cell-based qHTS assay with rat liver microsomes: qHTS cell viability counter screen (AID 1963580). Further: nearly all actives have a fitted effect of over 45% in size. In short, it runs like this: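 p53RE-bla HCT-116 cells (4,000/well) rested 5 h at 37 C, then given Tox21 compounds in DMSO with rat liver microsomes (0.5 mg/mL final) plus NADPH (0.5 mg/mL final) for 16 h at 37 C. Viability read by CellTiter-Glo luminescence after 30 min at room temperature.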

Experiment [8] is described as follows: p53 small molecule agonists, cell-based qHTS assay: qHTS cell viability counter screen (AID 1963581). Further: nearly all actives have a fitted effect of over 45% in size. In short, it runs like this: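 Cells: HCT-116 with p53 response element-driven beta-lactamase. Treatment: 16 h, 37 C, compounds in DMSO. Read: CellTiter-Glo luminescence after 30 min RT.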
Experiment [9] in a line: p53 small molecule agonists, cell-based qHTS assay (AID 1963582; active means well fitted activation curve with a large enough effect in the signal ratio in the repeat runs, not every such curve was filed as active; the % refers to the signal ratio). In a few lines:
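Quantitative HTS in p53RE-bla cells: after a 5 h settling period, compounds delivered in DMSO were left on cells for 16 h at 37 C, and reporter induction was measured as fluorescence following 2 h substrate loading.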

The target in experiment [10] is 5-hydroxytryptamine receptor 2A (Homo sapiens) (UniProt P28223). As to the kind of experiment: 5-hydroxytryptamine receptor 2A (HTR2A) small molecule antagonists, cell-based qHTS assay (AID 1963586). Further: nearly all actives have a fitted effect of over 45% in size. In short, it runs like this: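 Antagonist-mode intracellular calcium assay: DOI (4 nM) added after 5 min compound pre-incubation at room temperature to dye-loaded HTR2A-CHO cells. Fluorescence followed for 3 min, sampled every second.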

Experiment [11] shares this target. As to the kind of experiment: 5-hydroxytryptamine receptor 2A (HTR2A) small molecule agonists, cell-based qHTS assay (AID 1963587). Further: nearly all actives have a fitted effect of over 30% in size. In short, it runs like this: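 HTR2A-CHO cells, plated 18 h at 37 C/5% CO2, dye-loaded 1 h at 37 C; compounds in DMSO added by pin tool (agonist mode). Intracellular calcium flux read as kinetic fluorescence on FDSS over 2 min at 1 s intervals.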

For experiment [12], the target named is Muscarinic acetylcholine receptor M1 (Homo sapiens) (UniProt P11229). As to the kind of experiment: Cholinergic receptor muscarinic 1 (CHRM1) small molecule antagonists, cell-based qHTS assay (AID 1963588). Further: nearly all actives have a fitted effect of over 40% in size. In short, it runs like this:
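CHRM1-CHO calcium-flux assay, antagonist mode. Cells were seeded 18 h, dye-loaded 1 h at 37 C and given compound for 5 min at RT, then acetylcholine was added at 50nM. FDSS fluorescence was read 3 min; 15 concentrations, three runs.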

Experiment [13] has the same target. As to the kind of experiment: Cholinergic receptor muscarinic 1 (CHRM1) small molecule agonists, cell-based qHTS assay (AID 1963589). Further: nearly all actives have a fitted effect of over 35% in size. Further: potency means the concentration at half of the fitted maximal effect. In short, it runs like this: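 Agonist-mode qHTS in CHO cells stably carrying human muscarinic M1. Intracellular calcium is tracked by fluorescence every second after compound transfer; each compound runs at 15 concentrations in three independent runs.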

Experiment [14] in a line: cAMP Responsive Elements (CRE) small molecule agonists, cell-based qHTS assay (AID 1963590). In a few lines: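 Agonist mode qHTS in CRE-bla HEK 293T cells: compounds dosed from DMSO for 3 h at 37 C/5% CO2, followed by LiveBLAzer B/G FRET substrate for 2 h at room temperature.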
Experiment [15] can be described thus: cAMP Responsive Elements (CRE) small molecule antagonists, cell-based qHTS assay (AID 1963591; active means well fitted inhibition curve with a large enough effect in the signal ratio in the repeat runs, not every such curve was filed as active; the % refers to the signal ratio). In a few lines:
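Antagonist mode: test compounds are co-incubated with the adenylyl cyclase activator NKH477 (0.25 uM final) on CRE-bla HEK293T cells for 3 h at 37 °C, followed by LiveBLAzer substrate loading.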

Experiment [16] addresses Beta-2 adrenergic receptor (Homo sapiens) (UniProt P07550). The experiment can be described thus: Adrenergic beta2 receptor (ADRB2) small molecule antagonists, cell-based qHTS assay (AID 1963592). Further: series mostly up to about 92 µM; nearly all actives have a fitted effect of over 50% in size. In short, it runs like this:
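Cells (CHO, stable ADRB2 overexpression) incubated 18-20hr at 37C; compounds added from DMSO; agonist mix (1nM isoproterenol, 100uM IBMX, 25uM Ro-20-1724) added; 0.5hr RT; d2-cAMP and anti-cAMP-cryptate added; 1hr RT; 665/615 nm read.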

The target in experiment [17] is D(2) dopamine receptor (Homo sapiens) (UniProt P14416). The experiment can be described thus: Dopamine D2 receptor (DRD2) small molecule agonists, cell-based qHTS assay (AID 1963594). Further: nearly all actives have a fitted effect of over 35% in size. In short, it runs like this: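 HEK293 cells stably expressing DRD2 were cultured 24 h at 37 C, then given Ro20-1724 (0.1 mM final) and compounds for 10 min at room temperature. NKH477 (200nM) was then added for 30 min. cAMP was read by HTRF.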

Experiment [18] shares this target. As to the kind of experiment: Dopamine D2 receptor (DRD2) small molecule antagonists, cell-based qHTS assay (AID 1963595; active means well fitted inhibition curve with a large enough effect in the signal ratio in the repeat runs, with a control signal flat; the % refers to the signal ratio). In short, it runs like this: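 Human DRD2 antagonist qHTS measuring cAMP by HTRF. The cells are exposed to compound for 10 min, then to NKH477 (200 nM) and quinpirole (12 nM) for 30 min at RT, with Ro20-1724 (0.1 mM) present throughout.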

Experiment [19] addresses Beta-2 adrenergic receptor (Homo sapiens) (UniProt P07550). The experiment can be described thus: Adrenergic beta2 receptor (ADRB2) small molecule agonists, cell-based qHTS assay (AID 1963593).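 Further: CHO cells stably overexpressing human ADRB2.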 In a few lines: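 CHO cells stably over-expressing ADRB2 were plated overnight at 37C, then dosed with compounds plus a stimulation mix containing 100uM IBMX and 25uM Ro-20-1724 for 0.5hr at room temperature. cAMP was measured by HTRF competition, 1hr.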

Experiment [20] in a line: p53 small molecule agonists, cell-based qHTS assay with rat liver microsomes (AID 1963578). In short, it runs like this:
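p53RE-bla cells were exposed to compounds together with rat liver microsomes (0.5 mg/mL final) and NADPH (0.5 mg/mL final) for 16 h at 37 C, then read by LiveBLAzer beta-lactamase fluorescence after 2 h at room temperature.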

Sequence of Gonadotropin-releasing hormone receptor (Homo sapiens) (P30968 whole entry, looked up): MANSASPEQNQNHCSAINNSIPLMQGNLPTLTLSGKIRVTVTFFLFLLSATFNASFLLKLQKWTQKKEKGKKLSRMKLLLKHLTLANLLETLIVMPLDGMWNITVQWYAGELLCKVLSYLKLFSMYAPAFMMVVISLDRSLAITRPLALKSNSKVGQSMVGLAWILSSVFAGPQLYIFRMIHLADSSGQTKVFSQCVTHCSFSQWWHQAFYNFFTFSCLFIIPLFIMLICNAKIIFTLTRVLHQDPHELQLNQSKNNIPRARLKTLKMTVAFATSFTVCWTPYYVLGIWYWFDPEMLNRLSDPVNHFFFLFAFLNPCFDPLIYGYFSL
Sequence of D(2) dopamine receptor (Homo sapiens) (P14416 whole entry, looked up): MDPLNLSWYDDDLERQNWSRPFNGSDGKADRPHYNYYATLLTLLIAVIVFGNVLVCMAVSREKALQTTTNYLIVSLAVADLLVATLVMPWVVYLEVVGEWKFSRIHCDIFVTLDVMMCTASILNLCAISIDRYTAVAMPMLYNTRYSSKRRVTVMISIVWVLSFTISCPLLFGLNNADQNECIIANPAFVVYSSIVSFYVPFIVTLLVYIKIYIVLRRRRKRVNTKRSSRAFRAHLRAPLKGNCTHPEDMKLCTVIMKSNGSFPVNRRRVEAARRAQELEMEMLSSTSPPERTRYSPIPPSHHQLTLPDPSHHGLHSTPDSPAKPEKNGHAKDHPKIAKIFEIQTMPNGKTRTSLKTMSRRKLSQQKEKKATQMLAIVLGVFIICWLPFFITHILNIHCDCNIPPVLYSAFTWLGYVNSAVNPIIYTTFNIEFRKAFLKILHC
Sequence of KiSS-1 receptor (Homo sapiens) (Q969F8 whole entry, looked up): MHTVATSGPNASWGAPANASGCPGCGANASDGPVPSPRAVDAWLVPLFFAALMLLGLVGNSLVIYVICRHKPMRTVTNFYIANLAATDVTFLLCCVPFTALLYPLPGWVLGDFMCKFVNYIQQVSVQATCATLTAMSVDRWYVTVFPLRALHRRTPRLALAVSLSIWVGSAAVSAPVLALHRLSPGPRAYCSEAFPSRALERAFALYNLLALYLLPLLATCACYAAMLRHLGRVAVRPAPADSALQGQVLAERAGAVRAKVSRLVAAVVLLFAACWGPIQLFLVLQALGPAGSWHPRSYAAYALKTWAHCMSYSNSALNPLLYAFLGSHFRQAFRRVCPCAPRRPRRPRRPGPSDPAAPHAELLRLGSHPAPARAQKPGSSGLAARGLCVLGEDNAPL
Sequence of Beta-2 adrenergic receptor (Homo sapiens) (P07550 whole entry, looked up): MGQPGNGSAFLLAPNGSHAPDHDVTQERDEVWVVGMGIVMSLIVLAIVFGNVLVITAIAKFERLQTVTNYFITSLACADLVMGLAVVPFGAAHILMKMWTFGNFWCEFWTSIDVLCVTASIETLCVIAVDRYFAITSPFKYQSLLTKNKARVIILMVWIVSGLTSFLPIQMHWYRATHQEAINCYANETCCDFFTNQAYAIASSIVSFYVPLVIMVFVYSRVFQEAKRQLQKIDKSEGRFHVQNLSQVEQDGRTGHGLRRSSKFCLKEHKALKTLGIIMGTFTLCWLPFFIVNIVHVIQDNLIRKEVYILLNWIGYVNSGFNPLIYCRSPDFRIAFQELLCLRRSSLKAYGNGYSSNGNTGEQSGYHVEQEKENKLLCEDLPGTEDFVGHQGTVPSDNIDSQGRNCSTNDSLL
Sequence of 5-hydroxytryptamine receptor 2A (Homo sapiens) (P28223 whole entry, looked up): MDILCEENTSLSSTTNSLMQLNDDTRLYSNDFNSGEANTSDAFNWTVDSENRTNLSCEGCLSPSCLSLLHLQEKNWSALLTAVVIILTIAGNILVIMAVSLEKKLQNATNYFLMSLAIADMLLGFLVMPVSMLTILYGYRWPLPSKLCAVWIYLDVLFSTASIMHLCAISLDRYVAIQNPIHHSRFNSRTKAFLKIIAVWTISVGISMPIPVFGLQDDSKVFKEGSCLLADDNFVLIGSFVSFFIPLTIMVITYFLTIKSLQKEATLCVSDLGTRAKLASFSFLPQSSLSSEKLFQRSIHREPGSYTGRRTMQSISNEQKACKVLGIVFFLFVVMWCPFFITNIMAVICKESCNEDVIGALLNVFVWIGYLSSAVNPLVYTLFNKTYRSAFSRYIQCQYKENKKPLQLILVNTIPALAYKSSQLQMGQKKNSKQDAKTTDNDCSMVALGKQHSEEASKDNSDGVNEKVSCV
Sequence of Muscarinic acetylcholine receptor M1 (Homo sapiens) (P11229 whole entry, looked up): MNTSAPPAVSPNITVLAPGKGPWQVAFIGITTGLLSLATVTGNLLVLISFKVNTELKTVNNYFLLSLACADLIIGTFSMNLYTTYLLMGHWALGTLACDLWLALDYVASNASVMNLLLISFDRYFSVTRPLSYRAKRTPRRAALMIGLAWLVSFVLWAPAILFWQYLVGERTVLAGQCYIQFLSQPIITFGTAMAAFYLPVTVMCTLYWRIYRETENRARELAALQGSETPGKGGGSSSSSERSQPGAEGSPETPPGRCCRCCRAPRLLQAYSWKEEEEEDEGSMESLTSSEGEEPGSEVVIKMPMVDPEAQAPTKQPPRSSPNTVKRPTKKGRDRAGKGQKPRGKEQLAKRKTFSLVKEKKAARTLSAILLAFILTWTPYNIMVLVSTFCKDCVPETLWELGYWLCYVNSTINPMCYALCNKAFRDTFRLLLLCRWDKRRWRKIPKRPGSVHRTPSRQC

For the compound `COc1ccc(NS(=O)(=O)c2ccc(N)cc2)nn1`, the Potency result in experiment [1], in experiment [2], in experiment [3], in experiment [6], in [7] and in [8] was “inactive” throughout. The Potency result in experiment [9], in [10], in [11], in [12], in experiment [13] and in experiment [14] was “inactive” each time. Also, the Potency result in experiment [15], in experiment [16], in experiment [17] and in [18] was “inactive” each time. Besides, the result in experiment [4] and in experiment [5] was inactive.

In the case of `Nc1c(Cl)cc(Cl)cc1Cl`, the Potency entry in [1], in experiment [2], in experiment [3], in experiment [6], in experiment [7] and in experiment [8] was “inactive” each time. The Potency entry in [9], in experiment [10], in experiment [11], in experiment [14], in [15] and in [16] was “inactive” in each case. The Potency result in experiment [19], in [17] and in [18] was “inactive” throughout. In addition, the outcome in experiment [4] and in [5] was inactive. Besides, in [13], the Potency was 8.58 µM (active).

Turning to `Nc1cc(C(=O)O)ccc1Cl`, the Potency entry in experiment [1], in experiment [2], in experiment [3], in experiment [6], in experiment [7] and in experiment [8] was “inactive” in each case. Moreover, the Potency entry in [9], in experiment [10], in experiment [11], in experiment [12], in experiment [13] and in experiment [14] was “inactive” in each case. For the same compound, the Potency result in experiment [15], in experiment [16], in [17] and in experiment [18] was “inactive” each time. Further, the outcome in experiment [4] and in experiment [5] was inactive.

Turning to `O=Cc1c2ccccc2c(Cl)c2ccccc12`, the Potency result in experiment [1], in experiment [3], in [6], in experiment [20], in experiment [10] and in [11] was “inactive” throughout. The Potency result in experiment [12], in experiment [13], in [14], in experiment [15], in [19] and in [17] was “inactive” in each case. For the same compound, in [18], the Potency result was “inactive”. Besides, the Potency in [2] was 7.51 µM (active). Besides, the outcome in experiment [4] and in experiment [5] was inactive.

Turning to `O=C(O)CCC(=O)OC[C@@H](NC(=O)C(Cl)Cl)[C@H](O)c1ccc([N+](=O)[O-])cc1`, the Potency result in experiment [1], in [2], in experiment [3], in [6], in experiment [20] and in [9] was “inactive” each time. Also, the Potency entry in [10], in [12], in experiment [13], in [14], in experiment [15] and in [16] was “inactive” in each case. Besides, the Potency entry in experiment [19], in experiment [17] and in [18] was “inactive” throughout. Moreover, the outcome in [4] and in [5] was inactive.

Take `Cc1cc(F)ccc1-c1cc(N2CC[C@@H](O)[C@H]2CO)ncc1N(C)C(=O)C(C)(C)c1cc(C(F)(F)F)cc(C(F)(F)F)c1`: in [1], the Potency was 19 µM (active). The Potency entry in experiment [2], in [3], in experiment [6], in [20], in experiment [10] and in experiment [11] was “inactive” each time. Moreover, the Potency entry in experiment [12], in experiment [13], in [17] and in [18] was “inactive” throughout. The result in experiment [4] and in experiment [5] was inactive.

In the case of `Cc1cc(O)ccc1N`, the Potency in [1] is 61.4 µM (active); in experiment [2], 54.8 µM (active). The Potency entry in experiment [3], in [6], in experiment [20], in experiment [10], in experiment [11] and in [12] was “inactive” each time. Moreover, the Potency result in experiment [13], in experiment [15], in [16], in experiment [19] and in [18] was “inactive” throughout. Further, the result in [4] and in experiment [5] was inactive.
